A selection: hits, their analogues and other compounds. The true share with any hit is near 1.8%.
MsrA inhibitor: bovine MsrA inhibition; hit rate 0.75% among 360,000; purified bovine MsrA, absorbance read-out; inhibition, % at 15.5 µM; AID 651718; in the data active = inhibition above about 4.5%;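 also: 0% = vehicle wells with enzyme and 100% = reference inhibitor wells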
GC-B act: GC-B (human) receptor activation; P20594; HEK293-GC-B cells, CNP EC30, cGMP TR-FRET; 0% at EC30 CNP, 100% saturating CNP; activation, % at 10 µM; hit rate 0.11% among 370,000;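 active = activation at 10 µM reaching about 35% in either raw or pattern-adjusted values, limit read from the data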
GC-A act: GC-A (human) enzyme activation. activation, % at 10 µM. hit rate 0.14% among 370,000. P16066. HEK293 GC-A cells, cGMP TR-FRET, EC30 ANP; 0% at EC30 ANP, 100% saturating ANP; in the data active = activation above about 40%
MsrA act: activates bovine MsrA enzyme; purified bovine MsrA, absorbance read-out; activation, % at 10.6 µM; hit rate 0.3% among 360,000; in the data active = activation above about 7.5%;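 also: 0% = vehicle and 100% = reference activator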
HTR2A ag: mouse HTR2A agonism via beta-arrestin recruitment | P35363 | CHO-K1 mHTR2A beta-arrestin complementation, luminescence; percent of 30 µM serotonin response | activation, % at 7.6 µM | hit rate 0.66% among 360,000;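 active = activation above a run cutoff, the mean activation of all tested compounds plus 3 SD, cut at about 14% in these data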;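 also: 0% = plate median of compound wells and 100% = 30 µM serotonin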
The depositor's hits bear a star; . = no result given.

SMILES	MsrA inhibitor	GC-B act	GC-A act	MsrA act	HTR2A ag
O=C(C1CCN(S(=O)(=O)c2ccc(Cl)cc2)CC1)N1CCCC1	-1	1	0	-3	7
O=C(NCc1ccc(C(F)(F)F)cc1)O[C@H]1CC[C@@]23CCCN2C(=O)CCC[C@H]3C1	.	-4	2	.	.
CCCCS(=O)(=O)N1C2=NC3=C(C(=O)N(CCOC)C3=O)C3N(C)c4ccccc4[C@]23C[C@H]1CO (stereo not given in full)	.	-4	-2	.	.
COc1cccc(NC(=O)C2CCCN2C(=O)Nc2ccc(Cl)cc2)c1 (stereo not given)	.	10	-1	.	.
CCOC(=O)[C@]12CCCC=C1N(CCCOC)C(=O)[C@@H]2CC(=O)NCc1ccc(C)o1	.	2	3	.	.
CC1=C(C(=O)N2CCOCC2)C(c2ccc(-c3ccccc3)cc2)NC(=S)N1 (stereo not given)	-1	70*	79*	-4	3
C[C@H](CO)N1C[C@H](C)[C@@H](CN(C)C(=O)Nc2ccc(C(F)(F)F)cc2)Oc2c(NC(=O)Nc3ccc(C(F)(F)F)cc3)cccc2C1=O	-1	-1	-6	0	15*
NC1=NC(=O)/C(=C\c2ccc(-c3ccc(Cl)cc3)o2)S1	0	38*	33	-4	-12
COc1ccc2nc(Nc3ccc4c(c3)OCO4)sc2c1	1	-6	4	-3	-5
CCC(=O)Nc1cc(C(=O)OCC(=O)c2ccc(Cl)cc2Cl)ccc1C	1	2	57*	-1	2
COc1cc(C(=O)NC2CCCCN(C(C)C)C2=O)cc(OC)c1OC (stereo not given)	.	5	3	.	.
COc1ccc(N2CCN(CCNS(=O)(=O)c3ccc(Br)s3)CC2)cc1	.	8	1	.	.
COC(=O)[C@]12C[C@H](CC(=O)N3CCC(c4ccccc4)CC3)C(=O)N(Cc3ccco3)C1=C[C@H](C(C)(C)C)O[C@@H]2C	.	-7	-2	.	.
COC(=O)CSc1nc2sc3c(c2c(=O)n1-c1ccc(OC)cc1)CCN(C)C3	2	0	20	-13	4
O=C(Nc1ccc([N+](=O)[O-])cn1)c1cccnc1	0	-1	1	-5	3
COC(=O)c1cc(-c2cccc(C(F)(F)F)c2)c(=O)n2c1CCC2	.	-2	4	.	.
O=C(Cn1nnc(-c2ccccc2)n1)OC1CCOC1=O (stereo not given)	-2	1	54*	-9	-1
O=C(O)c1ccc(C#Cc2cccc(F)c2)cn1	.	-2	12	.	.
COc1cc(C(=O)Nc2ccccc2SCc2cc(=O)n3nc(C)sc3n2)cc(OC)c1OC	1	3	1	-4	-4
COc1ccc(-c2nn(-c3ccccc3)cc2/C=N/NC(=S)NC(C)C)cc1OC	2	42*	31	-1	-4
CN(C)c1ccc(-c2nnc(-c3ccccc3F)o2)cc1	4.6*	-10	7	4	8
O=C(CCCl)N(Cc1nc2ccccc2c(=O)[nH]1)Cc1cccs1	-1	2	-5	-3	0
CCCNc1nc2c(c(=O)n(C)c(=O)n2C)n1Cc1ccc(F)cc1	-1	41*	33	-1	-2
CC(C)(C)C1CCc2sc(-c3nnc(CCl)o3)cc2C1 (stereo not given)	0	-5	6	0	1
COc1ccc(S(=O)(=O)N(C)CC(=O)N2CCOCC2)cc1	0	2	6	-4	0
SMILES	MsrA inhibitor	GC-B act	GC-A act	MsrA act	HTR2A ag
CN(C)c1ccc(CN(C(=O)COc2ccc(F)cc2)C2CCS(=O)(=O)C2)cc1 (stereo not given)	.	2	0	8.2*	-5
Cc1c(N=C2N=C(NC(=O)Nc3ccc(Cl)cc3)c3ccccc32)c(=O)n(-c2ccccc2)n1C	0	-3	76*	-4	3
CC(=O)Nc1cc2nc(C)n(Cc3ccccc3)c2nc1C	0	14	7	-3	6
Cc1ccc(/C=C2/NC(=O)N(Cc3ccc(Br)cc3)C2=O)o1	0	49*	3	-1	-4
COc1ccc(/C=C/C(=O)NC(=S)Nc2ccc(S(=O)(=O)Nc3cc(OC)ncn3)cc2)cc1	1	-1	-9	-3	0
COc1ccc(Nc2c(-c3ccc(C)cc3)nc3cnccn23)cc1	1	48*	46*	-7	1
Nc1nc2c(ncn2[C@@H]2O[C@H](C(=O)NCCCN3CCCC3=O)[C@@H](O)[C@H]2O)c(=O)[nH]1	1	45*	49*	.	.
Nc1c(C(=O)N/N=C/c2cccnc2)oc2nc(-c3ccco3)cc(-c3ccco3)c12	2	4	2	-6	3
CCn1c(=O)n(CC(=O)N2CCN(c3ccc(F)cc3)CC2)c(=O)c2ccccc21	.	2	0	.	.
CCOc1ccc(S(N)(=O)=O)cc1-c1nc2c(C(C)(C)C)nn(C)c2c(=O)[nH]1	0	61*	52*	-3	-4
CC(=O)Nc1ccc(Nc2c3c4c(cccc4n(C)c2=O)C(=O)c2ccccc2-3)cc1	1	38*	28	-14	2
Cc1cc2c3c(c1)C(C)(c1ccccc1)CC(C)(C)N3C(=O)C21C(C#N)=C(N)OC2=C1C(=O)CC(C)(C)C2 (stereo not given)	0	-2	-3	1	0
CCCc1nn(C)c2c(=O)[nH]c(-c3cc(S(=O)(=O)N(CCO)CCO)ccc3OCC)nc12	2	56*	50*	-2	7
COC1=CC(=O)c2ccccc2C1=O	.	.	.	14*	3
O=C(Nc1cccc(C(F)(F)F)c1)c1ccc2nc(-c3ccco3)c(-c3ccco3)nc2c1	1	7	2	-14	16*
CCN(CC)c1nc(C)nc2c1nnn2Cc1ccccc1	.	0	4	.	.
COC(=O)c1ccccc1NC(=O)CSCC(=O)Nc1ccccc1	1	-1	-6	-12	18*
CCOC(=O)c1ccccc1NC(=O)COC(=O)c1ccc(OCC(=O)N2CCOCC2)c(OCC)c1	-1	35*	24	-3	-3
CCCC(=O)Nc1cc(C)c(NC(=O)Cc2ccccc2)cn1	2	2	-1	.	.
Cn1c(=O)[nH]c(=O)c2c1nc(NC1CCCCC1)n2Cc1ccccc1	0	39*	52*	-4	8
Cc1occc1C(=O)Nc1nnc(C(F)(F)F)s1	1	2	-1	-13	1
O=C(N1CCCC1)n1ncc(-c2ccc(-c3ccccc3)cc2)n1	.	1	5	.	.
O=[N+]([O-])c1cccc(-c2ccc(/C=N/NC(=S)Nc3ccccc3)o2)c1	2	-10	-3	0	1
